According to PubChem BioAssay:
Activity calls are given as the source filed them.

Key:
[1] = system: Human papillomavirus type 1a protein E7 (residues 44-93); assay: HPV1a E7 fragment binders on microarrays, primary screen, biochemical, small-molecule microarray, residues 44-93, 635 nm fluorescence (AID 1108); details: small-molecule microarray binding, fluorescence 635 nm; higher = more signal;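 also: E7 fragment applied at 1 µg/mL in TBST for 1 h at 4 C; score combines spot fluorescence with its signal to noise ratio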
[2] = modulators of HCV replicon luciferase signal, primary screen, HCV replication inhibitor project, Huh7 cells, luciferase reporter (AID 1109); details: 48 h, higher = more signal;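 also: huh7 hepatoma cells harbouring a luciferase neomycin HCV replicon reporter; luciferase luminescence as measure of HCV replicon replication; test concentration not given here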
[3] = target: Left-right determination factor 2 (Homo sapiens) (UniProt O00292); assay: LEFTY2 binders on small-molecule microarrays, primary screen, biochemical, small-molecule microarray, 635 nm fluorescence scan (AID 1110); details: LEFTY2 binding, higher = more signal
Sequence of Left-right determination factor 2 (Homo sapiens) (O00292 whole entry, looked up): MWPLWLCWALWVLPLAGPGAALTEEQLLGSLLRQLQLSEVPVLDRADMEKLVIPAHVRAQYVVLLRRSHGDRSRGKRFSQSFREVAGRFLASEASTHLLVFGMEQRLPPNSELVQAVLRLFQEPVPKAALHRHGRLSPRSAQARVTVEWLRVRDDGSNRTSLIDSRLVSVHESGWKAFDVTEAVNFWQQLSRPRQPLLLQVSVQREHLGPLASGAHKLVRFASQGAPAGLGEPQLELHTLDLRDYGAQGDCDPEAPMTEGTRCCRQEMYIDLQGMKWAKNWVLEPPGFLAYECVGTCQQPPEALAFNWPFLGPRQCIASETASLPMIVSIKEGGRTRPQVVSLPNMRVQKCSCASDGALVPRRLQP

[4] = target: Calmodulin-1 (Homo sapiens) (UniProt P0DP23); assay: CALM1 binders on microarrays, EGTA buffer, profiling panel, biochemical, small-molecule microarray, Cy5-labelled CALM1 (AID 1111); details: Cy5-CALM1 binding fluorescence, higher = more signal;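 also: labelled calmodulin applied in Tris saline Tween buffer holding calcium plus EGTA and DTT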
[5] = target: Calmodulin-1 (Homo sapiens) (UniProt P0DP23); assay: calcium-bound CALM1 binders on microarrays, profiling panel, artefact control for SMM control-protein annotation, biochemical, small-molecule microarray, Cy5-labelled CALM1, plus calcium (AID 1112); details: Cy5-CALM1 binding fluorescence, higher = more signal;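 also: score merges spot fluorescence with signal to noise from triplicate slides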
[6] = small-molecule microarray binders of probe aWnt5a, primary screen, biochemical, biotinylated probe, 635/667 nm fluorescence (AID 1113); details: higher = more signal;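 also: score merges 667 nm fluorescence intensity with signal-to-noise per printed feature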
[7] = small-molecule microarray binders of probe aShh, primary screen, biochemical, biotinylated probe, 635/667 nm fluorescence (AID 1114); details: higher = more signal;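 also: probe is biotin-labelled aShh protein from a stem cell growth factor screen; measures binding of labelled protein to compounds printed on the slide; score merges feature fluorescence at 667 nm with signal-to-noise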
[8] = small-molecule microarray binders of probe aNog, primary screen, biochemical, biotinylated probe, 635/667 nm fluorescence (AID 1115); details: higher = more signal;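 also: probe is biotinylated aNog protein used at 0.15 µg/mL for 1 h at 4 C; z-score combines 667 nm fluorescence of each spot with its signal to noise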
[9] = target: Torsin-1A-interacting protein 1 (Homo sapiens) (UniProt Q5JTV8); assay: LAP1 binders from COS7 cell lysate, primary screen, small-molecule microarray, 635/667 nm fluorescence (AID 1116); details: COS7-hLAP1 lysate binding, 635 nm fluorescence, higher = more signal
Sequence of Torsin-1A-interacting protein 1 (Homo sapiens) (Q5JTV8 whole entry, looked up): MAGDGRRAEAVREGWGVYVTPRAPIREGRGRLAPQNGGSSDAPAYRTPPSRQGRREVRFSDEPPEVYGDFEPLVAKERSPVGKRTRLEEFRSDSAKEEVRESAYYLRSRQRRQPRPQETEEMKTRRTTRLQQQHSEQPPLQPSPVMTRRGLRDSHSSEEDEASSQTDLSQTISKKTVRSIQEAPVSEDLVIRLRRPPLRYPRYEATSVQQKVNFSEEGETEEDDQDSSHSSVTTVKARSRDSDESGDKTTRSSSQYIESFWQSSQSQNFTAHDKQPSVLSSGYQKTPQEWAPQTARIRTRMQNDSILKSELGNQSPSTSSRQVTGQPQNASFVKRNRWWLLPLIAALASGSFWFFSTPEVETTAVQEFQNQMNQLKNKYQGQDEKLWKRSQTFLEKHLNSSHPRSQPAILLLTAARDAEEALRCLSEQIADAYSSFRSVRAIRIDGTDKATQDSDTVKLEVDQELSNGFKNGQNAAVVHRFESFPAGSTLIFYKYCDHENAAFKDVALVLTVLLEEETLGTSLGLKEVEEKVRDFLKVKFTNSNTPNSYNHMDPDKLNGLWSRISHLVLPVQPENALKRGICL

[10] = target: Alpha-bungarotoxin (Bungarus multicinctus) (UniProt P60615); assay: alpha-bungarotoxin binders on microarray, profiling panel, artefact control for SMM control protein annotation, biochemical, small-molecule microarray, Alexa647 label, 635/667 nm fluorescence (AID 1117); details: alpha-BTX-A647 binding fluorescence, higher = more signal
Sequence of Alpha-bungarotoxin (Bungarus multicinctus) (P60615 whole entry, looked up): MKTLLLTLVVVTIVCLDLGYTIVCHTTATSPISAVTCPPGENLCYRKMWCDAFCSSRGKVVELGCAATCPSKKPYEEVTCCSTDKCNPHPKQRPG

Albumin (Bos taurus) = Albumin (Bos taurus) (UniProt P02769); assay: bovine serum albumin binders on microarray, profiling panel, artefact control for SMM control protein annotation, biochemical, small-molecule microarray, Alexa647 label, 635/667 nm fluorescence (AID 1118); details: BSA-A647 binding, fluorescence 635 nm, higher = more signal;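 also: score merges 667 nm emission intensity and signal-to-noise per printed compound spot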
Sequence of Albumin (Bos taurus) (P02769 whole entry, looked up): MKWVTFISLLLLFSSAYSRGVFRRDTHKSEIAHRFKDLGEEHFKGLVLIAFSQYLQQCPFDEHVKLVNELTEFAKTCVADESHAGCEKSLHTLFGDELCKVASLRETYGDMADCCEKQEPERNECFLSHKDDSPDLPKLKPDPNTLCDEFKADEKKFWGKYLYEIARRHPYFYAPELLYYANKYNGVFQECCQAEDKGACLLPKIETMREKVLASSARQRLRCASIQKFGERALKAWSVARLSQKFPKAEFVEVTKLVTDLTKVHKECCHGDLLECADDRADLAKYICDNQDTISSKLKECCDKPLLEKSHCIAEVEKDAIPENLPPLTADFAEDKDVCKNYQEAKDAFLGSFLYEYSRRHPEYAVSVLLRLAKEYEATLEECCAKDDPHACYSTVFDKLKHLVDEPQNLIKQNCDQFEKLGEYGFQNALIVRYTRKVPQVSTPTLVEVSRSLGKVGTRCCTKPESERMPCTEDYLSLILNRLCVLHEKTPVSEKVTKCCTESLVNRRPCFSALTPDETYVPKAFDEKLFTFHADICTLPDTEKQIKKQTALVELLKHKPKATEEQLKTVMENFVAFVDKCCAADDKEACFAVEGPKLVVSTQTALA

[11] = small-molecule microarray binders of probe aXIP, primary screen, biochemical, NeuroSMM set, 635/667 nm fluorescence (AID 1119); details: higher = more signal, called active from +8 up or from −8 down;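 also: probe is the protein aXip251-270 applied at 1 µg/mL to compound-printed slides; binding of probe to printed compounds measured as 667 nm fluorescence plus signal to noise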
[12] = small-molecule binders of probe aNOTCH3, primary screen, biochemical, small-molecule microarray, 635/667 nm fluorescence (AID 1120); details: higher = more signal;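 also: probe is a biotin-tagged antibody raised against NOTCH3 rather than NOTCH3 protein; score merges spot fluorescence near 667 nm with spot signal to noise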
[13] = small-molecule binders of probe aNOTCH2, primary screen, biochemical, small-molecule microarray, 635/667 nm fluorescence (AID 1121); details: higher = more signal;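 also: score merges feature fluorescence read at 667 nm with its signal to noise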
[14] = target: Carbonic anhydrase 2 (Homo sapiens) (UniProt P00918); assay: CAII small-molecule binders, profiling panel, biochemical, small-molecule microarray, Alexa647-labelled CAII (AID 1122); details: CAII-A647 binding fluorescence, higher = more signal
[15] = COS7 lysate on small-molecule microarray, probe aHis, 635 nm (AID 1123); details: COS7 cell lysate, fluorescence, higher = more signal;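 also: z-score combines 667nm fluorescence intensity with signal-to-noise per printed compound spot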
[16] = compound binding in COS7 lysate, probe aLAP1, primary screen, cell lysate, small-molecule microarray (AID 1124); details: probe aLAP1, fluorescence, higher = more signal;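 also: lysate comes from COS7 cells expressing LAP1 and is applied at 0.3 µg/mL; score merges spot fluorescence near 667 nm with signal-to-noise over triplicate slides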
Sam68 (KHDRBS1) = assay: Sam68 small-molecule binders, primary screen, biochemical, small-molecule microarray, 635 nm fluorescence (AID 1125); details: small-molecule microarray binding, higher = more signal;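 also: score merges 667 nm channel intensity with signal to noise over triplicate slides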
[17] = system: Chordin-like protein 2 (CHRDL2); assay: CHRDL2 small-molecule binders, primary screen, biochemical, small-molecule microarray, 635 nm fluorescence (AID 1126); details: small-molecule microarray binding, fluorescence 635 nm; higher = more signal;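 also: printed compound slides probed with Chrdl2 protein at 4 µg/mL for 1 h at 4 C; score merges 667 nm emission intensity with signal to noise over three replicate slides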
[18] = target: Concanavalin-A (Canavalia ensiformis) (UniProt P02866); assay: ConA small-molecule binders, primary screen, artefact control for SMM control protein annotation, biochemical, small-molecule microarray, Alexa647 label, 635 nm (AID 1127); details: ConA-A647 binding fluorescence, higher = more signal;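 also: z combines 667 nm emission intensity with signal-to-noise across three replicate slides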
Sequence of Concanavalin-A (Canavalia ensiformis) (P02866 whole entry, looked up): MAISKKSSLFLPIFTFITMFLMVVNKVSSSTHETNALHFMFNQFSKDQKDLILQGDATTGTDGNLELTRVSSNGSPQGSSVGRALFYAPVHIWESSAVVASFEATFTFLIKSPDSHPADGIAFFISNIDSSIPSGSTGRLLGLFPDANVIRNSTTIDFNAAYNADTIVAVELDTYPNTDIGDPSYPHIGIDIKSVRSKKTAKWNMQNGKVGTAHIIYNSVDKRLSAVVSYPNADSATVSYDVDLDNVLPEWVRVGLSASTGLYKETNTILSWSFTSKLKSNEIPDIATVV

## C=CC[C@@H]1C=C[C@H](ON=C[C@@H](C)[C@H](OCc2ccccc2)C(C)C)[C@@H](CO)O1
[1]
  composite z-score: 0.0248
[2]
  z-score: -2.12
[3]
  composite z-score: -0.0977
[4]
  composite z-score: -1.07
[5]
  composite z-score: -0.0781
[6]
  composite z-score: -0.101
[7]
  composite z-score: -0.186
[8]
  composite z-score: -0.4
[9]
  composite z-score: -0.159
[10]
  composite z-score: -0.901
Albumin (Bos taurus)
  composite z-score: 0.744
[11]
  composite Z-score: -0.315 (inactive)
[12]
  composite z-score: -0.276
[13]
  composite z-score: -0.221
[14]
  composite z-score: -0.115
[15]
  composite z-score: 0.502
[16]
  composite z-score: 0.103
Sam68 (KHDRBS1)
  composite z-score: 0.0186
[17]
  composite z-score: 0.157
[18]
  composite z-score: -0.817

## O=C1C=C[C@@H](O)[C@@H]2[C@@H]3C(=O)N(c4ccc(F)cc4F)C(=O)[C@@H]3CC[C@@H]12
[1]
  composite z-score: 0.229
[2]
  z-score: -0.578
[3]
  composite z-score: 0.237
[4]
  composite z-score: 0.269
[5]
  composite z-score: -0.282
[6]
  composite z-score: -0.0405
[7]
  composite z-score: -0.153
[8]
  composite z-score: -0.252
[9]
  composite z-score: 0.804
[10]
  composite z-score: 0.0764
Albumin (Bos taurus)
  composite z-score: 0.351
[11]
  composite Z-score: 0.331 (inactive)
[12]
  composite z-score: 0.0409
[13]
  composite z-score: -0.0772
[14]
  composite z-score: -0.0233
[15]
  composite z-score: -0.303
[16]
  composite z-score: -0.113
Sam68 (KHDRBS1)
  composite z-score: 0.157
[17]
  composite z-score: 0.717
[18]
  composite z-score: 0.753

## COC(=O)NCC=Cc1nc(CCCO)co1
[1]
  composite z-score: 0.722
[2]
  z-score: -0.0343
[3]
  composite z-score: 0.493
[4]
  composite z-score: -0.368
[5]
  composite z-score: -0.98
[6]
  composite z-score: -0.0462
[7]
  composite z-score: 0.0141
[8]
  composite z-score: -0.137
[9]
  composite z-score: 0.116
[10]
  composite z-score: -0.498
Albumin (Bos taurus)
  composite z-score: 0.782
[11]
  composite Z-score: 0.678 (inactive)
[12]
  composite z-score: -0.0362
[13]
  composite z-score: -0.153
[14]
  composite z-score: -0.0958
[15]
  composite z-score: 0.549
[16]
  composite z-score: 0.215
Sam68 (KHDRBS1)
  composite z-score: 0.559
[17]
  composite z-score: 0.809
[18]
  composite z-score: 0.161

## O=C1[C@H]2[C@H]3[C@H](O)[C@H](O)CC(=NOCc4ccccc4)[C@H]3CC[C@H]2C(=O)N1Cc1ccc2c(c1)OCO2
[1]
  composite z-score: -0.249
[2]
  z-score: -0.188
[3]
  composite z-score: 0.621
[4]
  composite z-score: -0.208
[5]
  composite z-score: -0.444
[6]
  composite z-score: -0.091
[7]
  composite z-score: -0.0553
[8]
  composite z-score: -0.243
[9]
  composite z-score: 0.336
[10]
  composite z-score: 0.413
Albumin (Bos taurus)
  composite z-score: 0.116
[11]
  composite Z-score: -0.192 (inactive)
[12]
  composite z-score: 0.0116
[13]
  composite z-score: -0.146
[14]
  composite z-score: -0.0448
[15]
  composite z-score: 1.1
[16]
  composite z-score: 0.148
Sam68 (KHDRBS1)
  composite z-score: -0.18
[17]
  composite z-score: 0.408
[18]
  composite z-score: -0.261

## CCOC(=O)NN=C1C[C@@H](O)[C@@H](O)[C@@H]2[C@@H]3C(=O)N([C@@H](C)c4ccccc4)C(=O)[C@@H]3CC[C@H]12
[1]
  composite z-score: 0.171
[2]
  z-score: -0.789
[3]
  composite z-score: 0.0792
[4]
  composite z-score: -0.258
[5]
  composite z-score: -0.453
[6]
  composite z-score: -0.124
[7]
  composite z-score: -0.117
[8]
  composite z-score: -0.287
[9]
  composite z-score: 2.53
[10]
  composite z-score: -0.0914
Albumin (Bos taurus)
  composite z-score: 0.0904
[11]
  composite Z-score: -0.36 (inactive)
[12]
  composite z-score: -0.0647
[13]
  composite z-score: -0.0424
[14]
  composite z-score: -0.119
[15]
  composite z-score: -0.156
[16]
  composite z-score: -0.111
Sam68 (KHDRBS1)
  composite z-score: 0.338
[17]
  composite z-score: 0.183
[18]
  composite z-score: 0.297
